KB-V1 cytotox: qHTS assay for MDR1-selective chemotherapeutics: Primary screen using the drug-selected MDR subline cells KB-V1. KB-V1 MDR cells viability, CellTiter-Glo, 72 h. 3.4% of 400,000 active. Potency, µM (highest dose often 46.1 µM), actives largely listed as cytotoxic; also: % is scaled to controls: 0 for no effect and ±100 for the full control effect; nearly all actives have a fitted effect of over 60% in size
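Following 72 h at 37 degrees C with compound, KB-V1 cell viability was read by CellTiter-Glo luminescence, medium being phenol-red-free DMEM plus 10% FBS; concentration-response parameters came from normalized, curve-fitted qHTS data.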
RORg inh: qHTS for inhibitors of ROR gamma transcriptional activity; 5.4% of 310,000 active; Drosophila S2 Gal4-RORgamma UAS-luciferase reporter, 20 h; Potency, µM (doses to about 53.6 µM), without a hit: top-dose activity change, negative = inhibition, most hits filed as inhibitors; also: % is scaled to controls: 0 for no effect and ±100 for the full control effect; nearly all actives have a fitted effect of over 60% in size
Target sequence (P51450 whole entry, looked up, the tested form may be a part): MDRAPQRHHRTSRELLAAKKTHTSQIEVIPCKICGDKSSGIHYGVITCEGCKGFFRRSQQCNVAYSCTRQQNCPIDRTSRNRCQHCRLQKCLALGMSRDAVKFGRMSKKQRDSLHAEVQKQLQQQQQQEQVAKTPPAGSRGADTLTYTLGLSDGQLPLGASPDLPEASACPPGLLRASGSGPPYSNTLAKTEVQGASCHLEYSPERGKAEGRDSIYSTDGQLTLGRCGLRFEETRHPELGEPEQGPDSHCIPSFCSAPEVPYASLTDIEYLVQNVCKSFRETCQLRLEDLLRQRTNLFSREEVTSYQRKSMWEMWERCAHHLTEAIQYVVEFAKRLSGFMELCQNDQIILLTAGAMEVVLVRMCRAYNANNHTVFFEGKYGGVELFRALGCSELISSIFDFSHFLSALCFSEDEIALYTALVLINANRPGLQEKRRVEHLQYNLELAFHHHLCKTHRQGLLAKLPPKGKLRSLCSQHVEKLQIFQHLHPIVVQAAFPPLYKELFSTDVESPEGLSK
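A Gal4/UAS one-hybrid system in insect cells: metallothionein-promoter Gal4–ROR gamma fusion plus Photinus luciferase reporter. Copper sulfate 700 uM final, 20 hr ambient incubation, luminescent detection after 10 min with reagent.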
MCF10A rerep: A quantitative high throughput screen for small molecules that induce DNA re-replication in MCF 10a normal breast cells; Potency, µM (series often up to 46.1 µM), without a hit: at the top dose activity, positive = re-replication, usual class: activators; 2.9% of 350,000 active; AID 624296, 2012; MCF 10A DNA re-replication, Hoechst nuclear intensity, 48 h; also: % of control where 0% means no effect; nearly all actives have a fitted effect of over 50% in size
Gal4-VP16 FLuc: VP16 counterscreen qHTS for inhibitors of ROR gamma transcriptional activity; Drosophila S2 Gal4-VP16 UAS-luciferase, luminescence, 20 h; Potency, µM (doses to about 53.6 µM), inactives show at the highest dose activity, negative = inhibition, most hits filed as inhibitors; 3.5% of 310,000 active; AID 2546, 2010;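 also: Gal4-VP16 expression switched on by copper sulfate through the metallothionein promoter; % is scaled to controls: 0 for no effect and ±100 for the full control effect; nearly all actives have a fitted effect of over 50% in size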
KB-3-1 tox: qHTS assay for MDR1-selective chemotherapeutics: Primary screen using the parental adenocarcinoma cell KB-3-1. KB-3-1 viability, CellTiter-Glo ATP luminescence, 72 h. Potency, µM (titrated, usually from 46.1 µM), most hits filed as cytotoxic. 1.4% of 400,000 active. AID 1347075, 2019; also: % is scaled to controls: 0 for no effect and ±100 for the full control effect; nearly all actives have a fitted effect of over 60% in size
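Parental KB-3-1 viability, qHTS format: 72 h compound exposure, 37 °C; CellTiter-Glo; media-only wells and DMSO plates as controls; concentration-effect fits on corrected data.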
SW480 rerep: A quantitative high throughput screen for small molecules that induce DNA re-replication in SW480 colon adenocarcinoma cells; SW480 DNA re-replication, Hoechst DNA content imaging, 48 h; Potency, µM (highest dose often 46.1 µM), inactives show top-dose re-replication activation, most hits filed as activators; 1.8% of 340,000 active; AID 624297, 2012; also: % of control where 0% means no effect; nearly all actives have a fitted effect of over 55% in size
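Readout is total intensity of Hoechst-stained nuclei, excited at 405 nm and collected at 500-530 nm. Compound treatment lasted 48 hr at 37 C in 5% CO2 before staining.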
Active calls of the source: *; i = inactive; ? = inconclusive; . = no result given; [ ] = dose if it differs, or a comment. Only some compounds are listed: those with a hit (about 10% of all), similar ones and a draw of the others. Calls follow the shape of the dose curve; as a rule, active = well fitted curve in the direction sought with a large enough effect; inconclusive = small, poorly fitted or top-dose-only effect, or another doubt; inactive = no such curve, though single readings can be large; an effect the other way counts as inactive or inconclusive. Potency is read from the fitted curve at half-maximal effect.

SMILES	KB-V1 cytotox	RORg inh	MCF10A rerep	Gal4-VP16 FLuc	KB-3-1 tox	SW480 rerep
Cn1c(SCc2ccccc2F)nnc1-c1ccccn1	i	0%	-11%	4%	i	-5%
C=CCNC(=S)NNC(=O)CCC(O)CCCCC (stereo not drawn)	i	10µM*	-2%	-16%	i	1%
C/C(=N\NC(=O)c1c(Br)c(C)nn1C)c1ccc(NC(=O)c2ccoc2C)cc1	i	9%	13%	-2%	i	-189%
Cc1ccc(C)c2sc(NC(=O)C3CC3)nc12	i	-27%	-3%	4%	i	-4%
O=C(CSc1nc2cc(C(=O)NC3CCCC3)ccc2c(=O)n1CC1CCCO1)c1cccc(Cl)c1 (stereo not drawn)	i	.	.	.	i	.
C/C(=N\NC(=O)c1ccccc1O)c1cccc(NC(=O)c2ccccc2)c1	i	?	-4%	4%	i	19%
Ic1ccc(Nc2nc(NCCN3CCOCC3)nc(N3CCCC3)n2)cc1	?	.	.	.	i	.
c1ccn2cc(-c3ccc4c(c3)OCCO4)nc2c1	?	3.5µM*	2%	?	?	-3%
CC(C)NC(=S)NC(=O)/C=C/c1ccc(F)cc1	i	1.8µM*	?	7.1µM*	i	-1%
N=C1SCC(=O)N1c1ncc(Cc2ccc(F)cc2)s1	i	0.32µM*	?	0.2µM*	i	12%
CCN(CC)S(=O)(=O)c1c(Br)cc(C)cc1Br	i	0%	2%	-2%	i	-5%
Nc1nc(-c2cc(O)ccc2[N+](=O)[O-])cc(-c2ccccc2)c1[N+](=O)[O-]	i	?	1.8µM*	13µM*	i	23µM*
CCOC(=O)c1c[nH]c2c([N+](=O)[O-])cc(OC)cc2c1=O	i	.	22%	.	i	16µM*
CCCCn1nnnc1C1(C)CCC(=O)N1Cc1ccc(C)cc1 (stereo not drawn)	i	.	.	.	i	.
O=C(/C=C/c1ccccc1)c1ccc(O[C@H]2OC(CO)C(O)C(O)C2O)cc1O (stereo partly drawn)	.	?	.	0%	.	.
CCn1c(-c2ccc(N(C)C)cc2)nc2ccccc21	16µM*	6.3µM*	15%	?	13µM*	8%
COc1cccc(/C=N\NC(=O)Cn2nnc3ccccc32)c1O	i	1.3µM*	?	3.2µM*	?	?
CCOc1ccc(N(CC(=O)N2CCN(c3ccc(F)cc3)CC2)S(=O)(=O)c2c(C)noc2C)cc1	i	1%	-1%	-11%	i	23µM*
COc1cc(CNC2CCCCCCC2)cc(Br)c1OCC#N	23µM*	1%	?	-19%	i	?
O=C(CCS(=O)(=O)c1ccc(F)cc1)Nc1ccc(N2CCN(Cc3ccccc3)CC2)cc1	18µM*	.	8%	.	i	0%
Cn1c(SCC(=O)N/N=C/c2ccco2)nc2ccccc21	i	6%	-10%	-5%	i	-10%
CCc1cc(OCCCSc2nc(C)cc(=O)[nH]2)ccc1Cl	i	?	3%	8.9µM*	?	1%
COc1ccccc1/C=C\C=N\n1c(-c2ccc(Cl)cc2Cl)n[nH]c1=S	i	7.9µM*	?	10µM*	i	-5%
NNc1nc(-c2ccccc2)cc(-c2ccc(Br)cc2)n1	?	18µM*	14%	?	?	?
CCOC(=O)COn1c(-n2nc(C)cc2C)nc2ccccc2c1=O	i	18µM*	7%	14µM*	?	7%
SMILES	KB-V1 cytotox	RORg inh	MCF10A rerep	Gal4-VP16 FLuc	KB-3-1 tox	SW480 rerep
CC(=O)OCC1OC(n2cnc3c(Cl)nc(Cl)nc32)C(OC(C)=O)C1OC(C)=O (stereo not drawn)	.	-25%	.	-3%	.	.
Nc1ccc(-c2nc3ccc(-c4nc5ccccc5o4)cc3[nH]2)cc1	i	30%	4µM*	3%	i	4.5µM*
CCN(c1ccccc1)S(=O)(=O)c1cc(C(=O)Nc2ccc(F)c(F)c2)ccc1F	i	?	13µM*	?	i	?
Brc1ccc2c(c1)OCCOCCOCCOCCOCCOCCO2	6.5µM*	1%	1%	-5%	i	7%
Cc1c(C)c2c(c(C)c1OC(=O)c1cccnc1)CC[C@@](C)(CCC[C@H](C)CCC[C@H](C)CCCC(C)C)O2	.	1%	-1%	-1%	.	-7%
COc1ccc(-n2c(-c3ccc(F)cc3)cn3c4c(=O)n(C)c(=O)n(C)c4nc23)cc1	i	.	.	.	i	.
CCOC(=O)c1c(C)[nH]c(C)c1S(=O)(=O)NCC(=O)N1CCN(c2cccc(C)c2)C(C)C1 (stereo not drawn)	i	.	.	.	i	.
CC1(C)C=Cc2c(ccc3c2OC[C@H](c2ccc(O)cc2O)C3)O1	i	.	?	.	i	-63%
C=CCn1c(=O)n2ncnc2c2c3c(sc21)CCCC3	15µM*	?	-1%	2%	i	-10%
Cc1ccc(S(=O)(=O)N2CCN(S(=O)(=O)N3CCCCC3)CC2)cc1C	i	?	-31%	0%	i	-5%
COc1cc(Cl)ccc1OCc1cc(C(=O)NCC(C)c2ccccc2)no1 (stereo not drawn)	i	15%	?	?	i	?
Cc1ccc(-n2c(COc3ccccc3)n[nH]c2=S)cc1	i	2.5µM*	-6%	?	i	-2%
COc1ccc2[nH]c3c(N4CC(C)OC(C)C4)ncnc3c2c1 (stereo not drawn)	i	20%	-1%	-1%	i	-13%
C=CCNc1nc(-c2ccccc2)c(C(=O)OCC)cc1C#N	?	3%	15µM*	-1%	10µM*	?
COc1ccc(CNc2ncnc3nc[nH]c23)cc1OC	i	.	.	.	i	.
COc1ccc(CC(NC(C)=O)C(=O)NC2CCN(c3nc(C)cc(C)c3C#N)CC2)cc1OC (stereo not drawn)	i	-14%	0.58µM*	-6%	i	-9%
COc1cccc(/C=N/NC(=O)c2cc(-c3cccn3C)n[nH]2)c1O	i	1µM*	28%	2.8µM*	?	?
N#C/C(=C1\C(=O)Nc2c(Cl)cc(Cl)cc21)c1nnc2n1CCCCC2	i	16µM*	-1%	?	i	-3%
O=C(Cn1nc(C(F)F)cc1C(F)F)NNC(=S)Nc1ccc(Cl)cc1	i	-39%	2%	-3%	i	-2%

Bioassay records deposited in PubChem by National Center for Advancing Translational Sciences (NCATS).
